Screens from PubChem BioAssay.
HP1b binding inh: HTS for Inhibitors of HP1-beta Chromodomain Interactions with Methylated Histone Tails; Chromobox protein homolog 1 (Homo sapiens), P83916; AlphaScreen HP1-beta / biotin-H3K9me3 peptide binding; Potency, µM (series often up to 114 µM), without a hit: at the top dose activity change, negative = inhibition, hits mostly inhibitors; 390,000 compounds, 0.56% hits; further: nearly all actives have a fitted effect of over 70% in size
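Compound inhibition of the preformed complex between 50 nM HP1-beta and 50 nM biotinylated H3K9me3 peptide was read by AlphaScreen. Buffer was PBS pH 7.4 with 0.01% Tween-20. Incubations ran 30 min at room temperature, with 10 ug/mL donor/acceptor beads.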
BAZ2B block: qHTS Assay for Inhibitors of BAZ2B; Bromodomain adjacent to zinc finger domain protein 2B (Homo sapiens), Q9UIF8; AlphaScreen BAZ2B-H3K14Ac peptide displacement; Potency, µM (top dose mostly 114 µM), for the others: at the highest dose activity change, negative = inhibition, most hits filed as inhibitors; 360,000 compounds, 4.4% hits; AID 504333, 2011; further: on the % scale 0 is the no-effect control and ±100 the full control effect; nearly all actives have a fitted effect of over 60% in size
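AlphaScreen displacement of biotin-H3(5-23)K14Ac peptide (50 nM final) from BAZ2B (50 nM final) in PBS pH 7.4, 0.01% Tween-20; complex preformed 30 min RT, then compounds (top 110 uM) 30 min RT, beads 20 min dark.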
JMJD2A Tudor: qHTS Assay for Inhibitors of JMJD2A-Tudor Domain. AlphaScreen JMJD2A-Tudor / H3K4me3 peptide binding. Potency, µM (series often up to 114 µM), without a hit: top-dose activity change, negative = inhibition, actives largely listed as inhibitors. 390,000 compounds, 4.4% hits. Lysine-specific demethylase 4A (Homo sapiens), O75164; further: on the % scale 0 is the no-effect control and ±100 the full control effect; nearly all actives have a fitted effect of over 50% in size
Target sequence (O75164 whole entry, looked up, the tested form may be a part): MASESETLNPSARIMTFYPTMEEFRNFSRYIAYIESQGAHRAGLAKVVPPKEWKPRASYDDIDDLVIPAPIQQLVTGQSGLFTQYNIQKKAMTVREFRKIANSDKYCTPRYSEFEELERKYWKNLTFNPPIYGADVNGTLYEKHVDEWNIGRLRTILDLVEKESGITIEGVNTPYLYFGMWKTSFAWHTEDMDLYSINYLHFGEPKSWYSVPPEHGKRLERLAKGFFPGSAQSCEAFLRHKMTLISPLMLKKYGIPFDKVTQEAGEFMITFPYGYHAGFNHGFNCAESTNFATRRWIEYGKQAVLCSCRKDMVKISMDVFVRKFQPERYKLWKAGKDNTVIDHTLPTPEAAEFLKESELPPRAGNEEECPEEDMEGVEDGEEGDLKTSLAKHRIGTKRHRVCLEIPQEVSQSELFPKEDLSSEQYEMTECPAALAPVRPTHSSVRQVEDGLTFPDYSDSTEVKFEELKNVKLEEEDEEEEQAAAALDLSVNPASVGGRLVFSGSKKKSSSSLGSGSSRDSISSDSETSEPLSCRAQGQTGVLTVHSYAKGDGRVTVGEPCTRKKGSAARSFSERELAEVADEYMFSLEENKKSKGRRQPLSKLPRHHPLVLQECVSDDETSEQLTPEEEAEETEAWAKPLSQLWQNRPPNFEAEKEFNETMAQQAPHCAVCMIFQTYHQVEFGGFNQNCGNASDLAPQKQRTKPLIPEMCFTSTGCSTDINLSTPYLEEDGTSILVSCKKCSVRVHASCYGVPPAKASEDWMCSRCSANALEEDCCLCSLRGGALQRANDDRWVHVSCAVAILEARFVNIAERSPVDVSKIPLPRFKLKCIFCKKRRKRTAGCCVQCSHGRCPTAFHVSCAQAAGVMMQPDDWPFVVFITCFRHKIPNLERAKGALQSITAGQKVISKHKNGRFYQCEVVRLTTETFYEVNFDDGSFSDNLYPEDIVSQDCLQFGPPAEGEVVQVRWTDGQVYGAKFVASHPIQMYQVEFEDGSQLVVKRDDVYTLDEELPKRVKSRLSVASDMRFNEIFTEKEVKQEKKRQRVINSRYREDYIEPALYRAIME
G9a inh: qHTS Assay for Inhibitors of Histone Lysine Methyltransferase G9a. Potency, µM (series often up to 102 µM), for inactives: at the top dose activity, negative = inhibition, hits mostly inhibitors. 350,000 compounds, 8.8% hits. G9a H3K9 monomethylation, AlphaScreen, 2 h. Histone-lysine N-methyltransferase EHMT2 (Homo sapiens), Q96KQ7; further: on the % scale 0 is the no-effect control and ±100 the full control effect; nearly all actives have a fitted effect of over 75% in size
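AlphaScreen read-out: biotin-H3K9 peptide (500 nM) methylation by 20 nM enzyme with 20 uM SAM, 2 h at room temperature after 15 min compound preincubation; anti-monomethyl H3K9 antibody plus donor/acceptor beads, 10 min dark.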
Sfp PPTase inh: qHTS Assay for Inhibitors of Bacillus subtilis Sfp phosphopantetheinyl transferase (PPTase); Biochemical Sfp PPTase activity, qHTS; Potency, µM, inactives show largest response in the series, negative = inhibition, usual class: inhibitors; 310,000 compounds, 3.5% hits; AID 1490, 2009;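 further: the enzyme is Sfp with the accession as filed and its product quenches rhodamine fluorescence; 0% = enzyme reaction without inhibitor and -100% = no enzyme wells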
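Compounds were incubated with enzyme (final 15 nM) for 15 min at room temperature before substrate addition started the reaction. Fluorescence at 525 nm excitation, 598 nm emission was recorded immediately and after 30 minutes.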
An asterisk follows results filed as active; [ ] = dose if it differs, or a comment. Sampled rows, rich in hits. Any-hit rate of the full collection: about 12%. The call rests on the fitted dose curve; in most records, active means well fitted curve in the direction sought with a large enough effect; inconclusive means small, poorly fitted or top-dose-only effect, or another doubt; inactive means no such curve, though single readings can be large; an effect the other way counts as inactive or inconclusive. Potency means the concentration at half of the fitted maximal effect.

Screening COCCNC(=S)N1CCN(c2nc(-c3ccc(Cl)cc3)cs2)CC1 returned HP1b binding inh 6%, BAZ2B block -31%, JMJD2A Tudor 32µM*, G9a inh inconclusive and Sfp PPTase inh 7%.
Screening S=C(c1cn(Cc2ccccc2)c2ccccc12)N1CCOCC1 returned HP1b binding inh -13%, BAZ2B block inconclusive, JMJD2A Tudor inconclusive, G9a inh 25µM* and Sfp PPTase inh 14%.
Cc1ccccc1C(=O)NNC(=O)CSc1nc2ccccc2c(=O)[nH]1 was read as HP1b binding inh 13%, BAZ2B block 0%, JMJD2A Tudor 1%, G9a inh 19%[59 µM] and Sfp PPTase inh 12%.
`CCN(CC)c1ccc(/C=C2/C(=O)c3ccc(C(=O)O)cc3C2=O)cc1` gave HP1b binding inh 35µM*, BAZ2B block 25µM*, JMJD2A Tudor inconclusive, G9a inh 13µM* and Sfp PPTase inh inconclusive.
Screening CCOC(=O)c1[nH]cnc1C(=O)Nc1ccccn1 returned HP1b binding inh 28%, BAZ2B block 79µM*, JMJD2A Tudor -88%, G9a inh inconclusive and Sfp PPTase inh -21%.
O=C1C(=O)N(CCCN2CCOCC2)C(c2ccc(Cl)cc2)/C1=C(\O)c1ccc2c(c1)OCCO2 (stereo not drawn) was read as HP1b binding inh 11%, BAZ2B block -27%, JMJD2A Tudor 32µM*, G9a inh 40µM* and Sfp PPTase inh 12%.
Screening Cc1ccc(-c2n[nH]c(=S)n2/N=C\c2ccco2)cc1 returned HP1b binding inh 8%, BAZ2B block -9%, JMJD2A Tudor 25µM*, G9a inh 0.89µM* and Sfp PPTase inh inconclusive.
Screening CCCCn1c(N)c(N(C(=O)CSc2nnnn2-c2ccc(C)cc2)C2CCCC2)c(=O)[nH]c1=O returned HP1b binding inh 30% and JMJD2A Tudor -3%.
Screening C=C[C@@H]1c2ccccc2N(S(=O)(=O)c2ccc(C)cc2)[C@H](c2ccccc2C(F)(F)F)C1(C#N)C#N returned HP1b binding inh 31%, BAZ2B block 6%, JMJD2A Tudor -20% and G9a inh -2%[2.33 µM].
Screening CCCOc1ccc(N2C(=O)CC(N3CCN(c4nc5ccccc5s4)CC3)C2=O)cc1 (stereo not drawn) returned HP1b binding inh 44%, BAZ2B block 28%, JMJD2A Tudor -9%, G9a inh 45µM* and Sfp PPTase inh 4%.
`CC(O)C(N)C(=O)O` (stereo not drawn) gave G9a inh 27%[59 µM] and Sfp PPTase inh -9%.
For Cc1cccc(C)c1OCc1nnc(NC(=O)CSc2ccc(Cl)cc2)s1 the results were HP1b binding inh 32%, BAZ2B block 4%, JMJD2A Tudor -9%, G9a inh 16%[59 µM] and Sfp PPTase inh 1%.
CCN(CC)c1ccc(S(=O)(=O)N2CCOCC2)cc1NC(=O)COC(=O)c1cccnc1SC was read as HP1b binding inh 46%, BAZ2B block 12%, JMJD2A Tudor -4% and G9a inh -14%.
`Cc1nn(-c2nc3ccccc3[nH]2)c(=O)c2ccccc12` gave HP1b binding inh 31%, BAZ2B block -3%, JMJD2A Tudor -9%, G9a inh 0% and Sfp PPTase inh 19%.
Screening COCCN(CCOC)Cc1c(O)ccc2c1O/C(=C\c1ccc(C)o1)C2=O returned HP1b binding inh -31%, BAZ2B block inconclusive, JMJD2A Tudor -25%, G9a inh 1µM* and Sfp PPTase inh 2.8µM*.
Screening CCOc1ccc(N2C(=O)CC(N3CCN(c4ccc([N+](=O)[O-])cc4)CC3)C2=O)cc1 (stereo not drawn) returned HP1b binding inh 35%, BAZ2B block -25%, JMJD2A Tudor -18%, G9a inh 7.9µM* and Sfp PPTase inh -13%.
COc1ccc(C2=CC(c3ccco3)n3ncnc3N2)cc1 (stereo not drawn) was read as HP1b binding inh 30%, BAZ2B block inconclusive, JMJD2A Tudor -21%, G9a inh 11µM* and Sfp PPTase inh -45%.
